In all, about 5,500 compounds went through this assay and about 2,000 (36%) were called active. Not shown: some 18% with an inconclusive outcome. Cut-off read from the data, not from the text of the source: active = normalized growth mostly below about 0.91 (no sharp cut-off); inconclusive = no clear call, values can overlap the other calls; inactive = mostly above about 0.92. The list shows a part of the results.
Assay: chemical genetic growth profiling, strain panel (AID 1159580);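 note: tested at 20 µM; growth read once vehicle control cultures reached saturation at 30 °C; 1 = growth at the plate median or of vehicle wells; lower values mean less growth of the strain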
Conditions: S. cerevisiae deletion strains, growth OD

Measured: normalized growth

CC(=O)O[C@@H]1CC2C(C)(C)[C@H](O)C[C@H](O)[C@]2(C)C2CC[C@@]3(C)C(=CC(=O)O[C@H]3c3ccoc3)[C@@]21C (stereo not given in full)
inactive: locus YAL021C, strain ccr4, stronger effect = lower value 0.977 | locus YAL026C, strain drs2, stronger effect = lower value 0.988 | locus YAL030W, strain snc1, stronger effect = lower value 1 | locus YBL061C, strain skt5, stronger effect = lower value 1 | locus YBR009C, strain hhf1, stronger effect = lower value 1.02 | locus YBR023C, strain chs3, stronger effect = lower value 0.991 | locus YBR171W, strain sec66, stronger effect = lower value 1.01 | locus YBR231C, strain swc5, stronger effect = lower value 1 | locus YBR279W, strain paf1, stronger effect = lower value 0.979 | locus YCL011C, strain gbp2, stronger effect = lower value 0.969 | locus YCL016C, strain dcc1, stronger effect = lower value 0.973 | locus YCL069W, strain vba3, stronger effect = lower value 0.99 | locus YCR088W, strain abp1, stronger effect = lower value 0.992 | locus YDL005C, strain med2, stronger effect = lower value 0.981 | locus YDL040C, strain nat1, stronger effect = lower value 0.99 | locus YDR001C, strain nth1, stronger effect = lower value 0.979 | locus YDR069C, strain doa4, stronger effect = lower value 0.983 | locus YDR137W, strain rgp1, stronger effect = lower value 0.981 | locus YDR159W, strain sac3, stronger effect = lower value 0.978 | locus YDR195W, strain ref2 0.989 | locus YDR297W, strain sur2, stronger effect = lower value 0.98 | locus YDR334W, strain swr1, stronger effect = lower value 0.977 | locus YDR335W, strain msn5, stronger effect = lower value 0.973 | locus YDR392W, strain spt3, stronger effect = lower value 0.914 | locus YEL003W, strain gim4, stronger effect = lower value 1.01 | locus YEL037C, strain rad23, stronger effect = lower value 0.99 | locus YEL061C, strain CIN8 (second series), stronger effect = lower value 0.995 | locus YER015W, strain faa2, stronger effect = lower value 0.976 | locus YER016W, strain bim1, stronger effect = lower value 1.01 | locus YER111C, strain swi4, stronger effect = lower value 0.978 | locus YER155C, strain BEM2 (second series), stronger effect = lower value 1.04 | locus YFR010W, strain ubp6, stronger effect = lower value 1.02 | locus YGL167C, strain pmr1, stronger effect = lower value 0.991 | locus YGL173C, strain kem1, stronger effect = lower value 1.05 | locus YGL227W, strain vid30, stronger effect = lower value 0.986 | locus YGL240W, strain doc1, stronger effect = lower value 1.03 | locus YGL253W, strain hxk2, stronger effect = lower value 0.941 | locus YHR013C, strain ard1, stronger effect = lower value 0.952 | locus YHR027C, strain rpn1, stronger effect = lower value 0.979 | locus YHR142W, strain chs7, stronger effect = lower value 0.945 | locus YJL092W, strain hpr5, stronger effect = lower value 0.985 | locus YJL095W, strain BCK1 (second series), stronger effect = lower value 0.991 | locus YJL115W, strain asf1, stronger effect = lower value 0.963 | locus YJL129C, strain trk1, stronger effect = lower value 0.994 | locus YJL154C, strain vps35, stronger effect = lower value 0.981 | locus YJL164C, strain tpk1, stronger effect = lower value 0.992 | locus YJL166W, strain qcr8, stronger effect = lower value 1.02 | locus YKL160W, strain elf1, stronger effect = lower value 0.981 | locus YKR026C, strain gcn3, stronger effect = lower value 0.989 | locus YKR091W, strain srl3, stronger effect = lower value 0.976 | locus YLL001W, strain dnm1, stronger effect = lower value 0.998 | locus YLL026W, stronger effect = lower value 0.996 | locus YLL041C, strain sdh2, stronger effect = lower value 0.984 | locus YLR027C, strain aat2, stronger effect = lower value 1.01 | locus YLR221C, strain rsa3, stronger effect = lower value 1.03 | locus YLR258W, strain gsy2, stronger effect = lower value 0.974 | locus YLR262C, strain YPT6 (second series), stronger effect = lower value 0.967 | locus YLR320W, strain mms22, stronger effect = lower value 1.02 | locus YLR342W, strain FKS1, stronger effect = lower value 0.991 | locus YLR357W, strain rsc2, stronger effect = lower value 0.984 | locus YLR370C, strain arc18, stronger effect = lower value 0.983 | locus YLR384C, strain iki3, stronger effect = lower value 0.978 | locus YML120C, strain ndi1, stronger effect = lower value 1.01 | locus YMR058W, strain fet3, stronger effect = lower value 1 | locus YMR125W, strain sto1, stronger effect = lower value 0.991 | locus YMR129W, stronger effect = lower value 0.972 | locus YMR205C, strain PFK2, stronger effect = lower value 1.04 | locus YMR231W, strain pep5, stronger effect = lower value 1 | locus YNL071W, strain lat1, stronger effect = lower value 1 | locus YNL209W, strain ssb2, stronger effect = lower value 0.968 | locus YNL248C, strain rpa49, stronger effect = lower value 0.967 | locus YNL322C, strain KRE1 (second series), stronger effect = lower value 1.01 | locus YNR049C, strain mso1, stronger effect = lower value 0.961 | locus YOR001W, strain rrp6, stronger effect = lower value 1.03 | locus YOR070C, strain gyp1, stronger effect = lower value 0.989 | locus YOR080W, strain dia2, stronger effect = lower value 0.986 | locus YOR083W, strain WHI5, stronger effect = lower value 0.954 | locus YOR106W, strain vam3, stronger effect = lower value 0.946 | locus YOR265W, strain rbl2, stronger effect = lower value 0.991 | locus YOR270C, strain vph1, stronger effect = lower value 0.926 | locus YOR290C, strain snf2, stronger effect = lower value 0.942 | locus YPL051W, strain arl3, stronger effect = lower value 0.994 | locus YPL078C, strain atp4, stronger effect = lower value 0.988 | locus YPL106C, strain sse1, stronger effect = lower value 0.975 | locus YPL240C, strain hsp82, stronger effect = lower value 0.994
